Results on six compounds are retold here after PubChem BioAssay.

One assay has as its target Albumin (Bos taurus) (UniProt P02769). Put plainly: bovine serum albumin binders on microarray, profiling panel, artefact control for SMM control protein annotation, biochemical, small-molecule microarray, Alexa647 label, 635/667 nm fluorescence (AID 1118).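 Further: score merges 667 nm emission intensity and signal-to-noise per printed compound spot.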 The note with it: BSA-A647 binding, fluorescence 635 nm, higher = more signal.
Assay [1] can be described thus: small-molecule microarray binders of probe aXIP, primary screen, biochemical, NeuroSMM set, 635/667 nm fluorescence (AID 1119).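 Further: probe is the protein aXip251-270 applied at 1 µg/mL to compound-printed slides; binding of probe to printed compounds measured as 667 nm fluorescence plus signal to noise.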 The note with it: higher = more signal, called active from +8 up or from −8 down.
A short description of assay [2]: small-molecule binders of probe aNOTCH3, primary screen, biochemical, small-molecule microarray, 635/667 nm fluorescence (AID 1120).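 Further: probe is a biotin-tagged antibody raised against NOTCH3 rather than NOTCH3 protein; score merges spot fluorescence near 667 nm with spot signal to noise.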 The note with it: higher = more signal.
The nature of assay [3]: small-molecule binders of probe aNOTCH2, primary screen, biochemical, small-molecule microarray, 635/667 nm fluorescence (AID 1121).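 Further: score merges feature fluorescence read at 667 nm with its signal to noise.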 The note with it: higher = more signal.
Assay [4] addresses Carbonic anhydrase 2 (Homo sapiens) (UniProt P00918). Put plainly: CAII small-molecule binders, profiling panel, biochemical, small-molecule microarray, Alexa647-labelled CAII (AID 1122). The note with it: CAII-A647 binding fluorescence, higher = more signal.
A short description of assay [5]: COS7 lysate on small-molecule microarray, probe aHis, 635 nm (AID 1123).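 Further: z-score combines 667nm fluorescence intensity with signal-to-noise per printed compound spot.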 The note with it: COS7 cell lysate, fluorescence, higher = more signal.
Assay [6] is described as follows: compound binding in COS7 lysate, probe aLAP1, primary screen, cell lysate, small-molecule microarray (AID 1124).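 Further: lysate comes from COS7 cells expressing LAP1 and is applied at 0.3 µg/mL; score merges spot fluorescence near 667 nm with signal-to-noise over triplicate slides.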 The note with it: probe aLAP1, fluorescence, higher = more signal.
The test system of a further assay is Sam68 (KHDRBS1). Put plainly: Sam68 small-molecule binders, primary screen, biochemical, small-molecule microarray, 635 nm fluorescence (AID 1125).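 Further: score merges 667 nm channel intensity with signal to noise over triplicate slides.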 The note with it: small-molecule microarray binding, higher = more signal.
The test system of assay [7] is Chordin-like protein 2 (CHRDL2). Put plainly: CHRDL2 small-molecule binders, primary screen, biochemical, small-molecule microarray, 635 nm fluorescence (AID 1126).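 Further: printed compound slides probed with Chrdl2 protein at 4 µg/mL for 1 h at 4 C; score merges 667 nm emission intensity with signal to noise over three replicate slides.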 The note with it: small-molecule microarray binding, fluorescence 635 nm; higher = more signal.
For assay [8], the target named is Concanavalin-A (Canavalia ensiformis) (UniProt P02866). Put plainly: ConA small-molecule binders, primary screen, artefact control for SMM control protein annotation, biochemical, small-molecule microarray, Alexa647 label, 635 nm (AID 1127).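 Further: z combines 667 nm emission intensity with signal-to-noise across three replicate slides.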 The note with it: ConA-A647 binding fluorescence, higher = more signal.
Assay [9] can be described thus: anti-His antibody binders, primary screen, artefact control for SMM control protein annotation, biochemical, small-molecule microarray, 635 nm fluorescence (AID 1128).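 Further: score merges feature fluorescence with signal-to-noise for each printed compound spot.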 The note with it: anti-His Alexa647 antibody binding, higher = more signal.
Assay [10] concerns Human papillomavirus type 1a E7 protein (residues 1-88). Put plainly: HPV1a E7 small-molecule binders, primary screen, biochemical, small-molecule microarray, residues 1-88, 635 nm (AID 1129). The note with it: small-molecule microarray binding, fluorescence 635 nm; higher = more signal.
Assay [11] has as its target Focal adhesion kinase 1 (Homo sapiens) (UniProt Q05397). Put plainly: small-molecule microarray binders of FAK, primary screen, biochemical, 635/667 nm fluorescence, BSA, DTT (AID 1130).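 Further: composite of spot emission at 667 nm and signal to noise over triplicate slides.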 The note with it: PTK2 binding, 635 nm fluorescence, higher = more signal.
Assay [12] concerns Fibrinogen (Alexa647-labelled). The experiment in a line: fibrinogen binders on compound microarrays, profiling panel, artefact control for SMM control-protein annotation, biochemical, small-molecule microarray, 635/667 nm fluorescence (AID 1131).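 Further: z-score merges 667 nm fluorescence with per-spot signal-to-noise over triplicate slides.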 The note with it: fibrinogen-A647 binding fluorescence, higher = more signal.
Assay [13] concerns the target Follistatin (Homo sapiens) (UniProt P19883). Put plainly: follistatin binders on small-molecule microarrays, primary screen, biochemical, small-molecule microarray, 635/667 nm fluorescence (AID 1132). The note with it: FST binding, 635 nm fluorescence, higher = more signal.
Assay [14] deals with Fibroblast growth factor 2 (Homo sapiens) (UniProt P09038). Put plainly: FGF2 binders on small-molecule microarrays, primary screen, biochemical, small-molecule microarray, 635/667 nm fluorescence (AID 1133). The note with it: small-molecule microarray binding, FGF2, fluorescence 635/667; higher = more signal.
The nature of assay [15]: mitochondrial membrane potential change in A549 cells, profiling panel, cell-based, JC-1 fluorescence, basal, 24 h, 100 nL (AID 1138).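 Further: A549 lung adenocarcinoma cells under basal conditions with no added stimulus; test concentration not given here.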 The note with it: higher = more signal.
In another assay the test system is Lefty1. The experiment in a line: Lefty1 binders on small-molecule microarrays, primary screen, biochemical, small-molecule microarray, 635/667 nm fluorescence (AID 1139). The note with it: small-molecule microarray binding, fluorescence 635/667; higher = more signal.
Assay [16] relates to wheat germ agglutinin (Triticum aestivum), Alexa647-labelled. The experiment in a line: wheat germ agglutinin binders on compound microarrays, profiling panel, artefact control for SMM control-protein annotation, biochemical, small-molecule microarray, 635/667 nm fluorescence (AID 1140).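 Further: score merges 667 nm feature emission with signal to noise over triplicate slides.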 The note with it: WGA-A647 binding, 635 nm fluorescence, higher = more signal.
The target of assay [17] is Luciferin 4-monooxygenase (Photinus pyralis) (UniProt P08659). The experiment in a line: firefly luciferase enzyme inhibitors, primary screen, biochemical, luminescence, purified enzyme, 2006 set (AID 1141).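 Further: cell-free assay with purified firefly luciferase at 100 ng per well in PBS; test concentration not given here.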 The note with it: SteadyGlo luminescence, 30 min, higher = more signal, called active from +8 up or from −8 down.

The structures appear in SMILES notation. Activity calls are given as the source filed them.

Sequence of Albumin (Bos taurus) (P02769 whole entry, looked up): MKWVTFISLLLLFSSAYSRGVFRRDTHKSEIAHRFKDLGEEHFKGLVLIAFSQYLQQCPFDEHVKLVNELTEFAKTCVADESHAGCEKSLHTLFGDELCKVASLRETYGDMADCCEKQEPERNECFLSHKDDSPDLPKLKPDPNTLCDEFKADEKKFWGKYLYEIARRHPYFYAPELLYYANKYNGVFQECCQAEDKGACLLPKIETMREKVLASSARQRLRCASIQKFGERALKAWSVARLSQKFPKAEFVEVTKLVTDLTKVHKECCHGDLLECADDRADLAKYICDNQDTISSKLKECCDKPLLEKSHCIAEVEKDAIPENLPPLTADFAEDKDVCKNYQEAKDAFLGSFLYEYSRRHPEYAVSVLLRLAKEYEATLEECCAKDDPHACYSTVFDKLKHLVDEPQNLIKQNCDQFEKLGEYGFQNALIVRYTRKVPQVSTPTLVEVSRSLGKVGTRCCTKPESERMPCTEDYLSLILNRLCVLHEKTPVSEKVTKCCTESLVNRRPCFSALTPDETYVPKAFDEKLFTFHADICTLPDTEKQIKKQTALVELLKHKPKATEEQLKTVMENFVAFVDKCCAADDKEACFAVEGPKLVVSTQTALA
Sequence of Fibroblast growth factor 2 (Homo sapiens) (P09038 whole entry, looked up): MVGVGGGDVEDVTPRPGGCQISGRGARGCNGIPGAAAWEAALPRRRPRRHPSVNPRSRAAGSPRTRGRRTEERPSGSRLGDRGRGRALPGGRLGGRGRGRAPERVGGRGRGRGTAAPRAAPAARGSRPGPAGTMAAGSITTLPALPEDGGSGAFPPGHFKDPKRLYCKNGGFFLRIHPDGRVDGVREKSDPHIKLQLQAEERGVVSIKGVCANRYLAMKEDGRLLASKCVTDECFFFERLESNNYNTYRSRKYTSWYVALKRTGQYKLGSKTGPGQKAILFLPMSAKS
Sequence of Luciferin 4-monooxygenase (Photinus pyralis) (P08659 whole entry, looked up): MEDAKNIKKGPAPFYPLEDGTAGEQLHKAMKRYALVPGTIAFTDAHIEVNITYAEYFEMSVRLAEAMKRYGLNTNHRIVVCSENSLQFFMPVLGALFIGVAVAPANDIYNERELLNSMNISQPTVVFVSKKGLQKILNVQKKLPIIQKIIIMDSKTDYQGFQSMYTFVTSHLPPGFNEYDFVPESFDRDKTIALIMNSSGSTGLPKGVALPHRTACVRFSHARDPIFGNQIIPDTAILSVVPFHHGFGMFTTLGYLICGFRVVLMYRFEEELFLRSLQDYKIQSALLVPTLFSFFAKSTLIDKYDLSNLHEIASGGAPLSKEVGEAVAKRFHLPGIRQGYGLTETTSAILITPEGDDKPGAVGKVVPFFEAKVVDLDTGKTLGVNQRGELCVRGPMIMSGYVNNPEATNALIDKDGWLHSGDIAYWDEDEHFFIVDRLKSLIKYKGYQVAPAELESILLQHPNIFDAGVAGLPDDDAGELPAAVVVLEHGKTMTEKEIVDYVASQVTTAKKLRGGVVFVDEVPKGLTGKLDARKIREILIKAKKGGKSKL
Sequence of Follistatin (Homo sapiens) (P19883 whole entry, looked up): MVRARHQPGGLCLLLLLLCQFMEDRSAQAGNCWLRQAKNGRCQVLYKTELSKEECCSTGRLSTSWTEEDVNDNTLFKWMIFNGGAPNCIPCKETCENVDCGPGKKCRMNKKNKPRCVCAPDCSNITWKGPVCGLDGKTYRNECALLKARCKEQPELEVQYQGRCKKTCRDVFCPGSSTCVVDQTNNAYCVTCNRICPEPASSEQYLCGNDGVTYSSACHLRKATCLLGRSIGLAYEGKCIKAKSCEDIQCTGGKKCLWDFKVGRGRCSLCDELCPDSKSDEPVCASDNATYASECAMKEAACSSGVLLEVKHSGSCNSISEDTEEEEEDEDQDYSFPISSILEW
Sequence of Focal adhesion kinase 1 (Homo sapiens) (Q05397 whole entry, looked up): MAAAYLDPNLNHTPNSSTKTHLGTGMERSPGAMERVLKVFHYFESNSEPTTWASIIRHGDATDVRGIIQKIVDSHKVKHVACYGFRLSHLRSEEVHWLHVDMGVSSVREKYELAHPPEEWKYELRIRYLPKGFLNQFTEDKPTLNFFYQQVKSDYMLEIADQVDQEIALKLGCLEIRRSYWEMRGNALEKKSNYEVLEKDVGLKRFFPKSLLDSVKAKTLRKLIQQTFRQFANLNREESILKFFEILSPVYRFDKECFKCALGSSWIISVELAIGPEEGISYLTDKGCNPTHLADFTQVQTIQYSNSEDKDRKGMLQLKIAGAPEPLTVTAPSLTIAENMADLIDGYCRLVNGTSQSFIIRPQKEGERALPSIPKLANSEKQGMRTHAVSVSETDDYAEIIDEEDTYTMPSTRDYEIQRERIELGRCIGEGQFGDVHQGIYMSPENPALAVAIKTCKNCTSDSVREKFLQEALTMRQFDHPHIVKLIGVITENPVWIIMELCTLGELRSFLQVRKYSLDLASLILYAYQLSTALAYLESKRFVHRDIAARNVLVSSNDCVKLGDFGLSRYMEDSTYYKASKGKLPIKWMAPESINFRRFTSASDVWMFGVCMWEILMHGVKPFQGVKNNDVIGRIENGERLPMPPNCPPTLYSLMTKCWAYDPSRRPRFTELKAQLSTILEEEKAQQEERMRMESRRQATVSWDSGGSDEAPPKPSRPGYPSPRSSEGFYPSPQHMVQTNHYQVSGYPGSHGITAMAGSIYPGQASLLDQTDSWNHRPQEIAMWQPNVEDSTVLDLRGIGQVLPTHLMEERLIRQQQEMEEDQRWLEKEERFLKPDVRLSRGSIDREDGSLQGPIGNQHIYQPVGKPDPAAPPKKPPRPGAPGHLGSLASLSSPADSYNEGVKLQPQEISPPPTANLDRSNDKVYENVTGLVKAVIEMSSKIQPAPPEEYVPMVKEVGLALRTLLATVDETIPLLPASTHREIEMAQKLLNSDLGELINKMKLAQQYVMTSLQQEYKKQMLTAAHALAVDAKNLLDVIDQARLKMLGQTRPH
Sequence of Concanavalin-A (Canavalia ensiformis) (P02866 whole entry, looked up): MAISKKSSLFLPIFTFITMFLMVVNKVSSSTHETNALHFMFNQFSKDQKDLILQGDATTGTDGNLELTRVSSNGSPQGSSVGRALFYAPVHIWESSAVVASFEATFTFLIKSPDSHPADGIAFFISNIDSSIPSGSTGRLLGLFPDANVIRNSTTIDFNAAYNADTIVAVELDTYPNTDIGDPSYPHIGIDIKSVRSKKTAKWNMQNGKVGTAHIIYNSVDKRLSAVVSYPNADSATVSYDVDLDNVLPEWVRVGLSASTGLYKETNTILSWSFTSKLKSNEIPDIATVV

For `C[C@H]1NC(=O)[C@@H](C)NC(=O)[C@@]23C(=O)N[C@@H](Cc4ccccc4)C2[C@H](C)[C@@]2(C)O[C@H]2C3/C=C/C/C=C\CNC1=O` (stereo not given in full), the composite z-score is -0.631 with Albumin (Bos taurus); -0.195 in assay [2]; -0.126 in [3]; 0.502 in assay [4]; -0.482 in assay [5]; -0.599 in assay [6]. The composite z-score in the assay with Sam68 (KHDRBS1) is -0.344; in [7], 0.274; in assay [8], -0.888; in assay [9], -0.759; in assay [10] it was -1.84; in assay [11], -0.801. Moreover, the composite z-score in assay [12] was -0.388; in [13] it was 0.117; in assay [14], 0.0213; with Lefty1, -0.0767; in assay [16] it was 0.0969. In [1], the composite Z-score was 0.0894 (inactive). Besides, the z-score was 1.07 in assay [15] and -0.919 (inactive) in [17].

In the case of `CCC(=O)[C@]12O[C@@]3([C@@H]4C(=O)OCC[C@@H]41)N(Cc1ccccc1)C(C)=C(C(=O)OC)[C@@H](c1ccccc1)N3C2=O`, the composite z-score with Albumin (Bos taurus) is 0.226; in [2], -0.207; in [3] it was -0.164; in [4] it was 0.463; in assay [5] it was -0.859; in [6] it was -0.242. Further, the composite z-score in the assay on Sam68 (KHDRBS1) was -1.07; in assay [7], -0.334; in [8], -1.17; in assay [9], -0.97; in assay [10], -2.31; in [11], 0.0625. The composite z-score in [12] was -1.35; in [13], -0.65; in assay [14], -0.715; with Lefty1, 0.197; in [16], -0.803. Further, in [1], the composite Z-score is -0.428 (inactive). Moreover, the z-score was 1.27 in assay [15] and -1.36 (inactive) in [17].

`CN1C2C=C(c3ccc(CO)cc3)C(C3C(=O)N(C(N)=O)C(=O)C32)C1c1cccs1` (stereo not given): the composite z-score is -0.444 in the assay with Albumin (Bos taurus); 0.0261 in [2]; -0.162 in assay [3]; 0.704 in [4]; 0.4 in assay [5]; -0.342 in [6]. Also, the composite z-score is 0.0726 in the assay on Sam68 (KHDRBS1); -0.934 in assay [7]; -0.0029 in [8]; -0.734 in assay [9]; -0.343 in assay [10]; -0.0644 in assay [11]. The composite z-score in assay [12] was -0.25; in assay [13], -0.513; in assay [14] it was -0.676; in the assay with Lefty1, 0.358; in [16], -0.543. Further, the composite Z-score in assay [1] is 0.173 (inactive). Further, the values for the z-score in assay [15] and in assay [17] were 1.38 and -1.49 (inactive), respectively.

As to `NC(=O)NCC#Cc1ccc2c(c1)[C@]1(C(=O)N2)[C@H](c2ccccc2OCCO)N2[C@H](c3ccccc3)[C@H](c3ccccc3)OC(=O)[C@H]2[C@@H]1C(=O)N1CCN(c2ncccn2)CC1`, the composite z-score with Albumin (Bos taurus) is 0.0405; in [2], 0.0539; in assay [3] it was -0.0907; in [4] it was 0.335; in assay [5], 1.82; in assay [6] it was 0.614. For the same compound, the composite z-score came out at 1.29 in the assay with Sam68 (KHDRBS1); 0.326 in assay [7]; 0.946 in [8]; 0.997 in [9]; 1.19 in assay [10]; 0.695 in [11]. The composite z-score in assay [12] stood at 0.814; in assay [13] it was 1.08; in [14], 1.03; in the assay on Lefty1 it was 0.347; in [16] it was 0.438. In assay [1], the composite Z-score is 0.39 (inactive). The z-score is -0.77 in [15] and -0.538 (inactive) in assay [17].

Consider `COC(=O)C1=C(C)N(Cc2ccccc2)c2c(C(=O)OC)c(C(=O)OC)c(C(=O)OC)c(=O)n2[C@@H]1c1ccccc1`, for which the composite z-score was 0.8 with Albumin (Bos taurus); 0.116 in assay [2]; -0.0158 in assay [3]; 0.0478 in [4]; 0.247 in [5]; 0.763 in assay [6]. Also, the composite z-score in the assay on Sam68 (KHDRBS1) is 0.383; in [7], -0.0328; in assay [8] it was 0.641; in assay [9], -0.0074; in assay [10], 0.436; in assay [11] it was 0.39. Further, the composite z-score came to 0.437 in assay [12]; 0.321 in assay [13]; 0.528 in [14]; 0.27 in the assay with Lefty1; 0.292 in assay [16]. The composite Z-score in assay [1] is 0.242 (inactive). Moreover, the z-score in [15] was 0.813; in assay [17], -1.01 (inactive).

As to `CO[C@H]1COC(=O)CC=C[C@H](C)COC(=O)[C@@H](OCc2ccccc2)C=C[C@@H]1C`, the composite z-score with Albumin (Bos taurus) was -0.877; in assay [2], -0.308; in assay [3], -0.14; in [4], -0.394; in assay [5], -0.234; in assay [6], 0.0842. Further, the composite z-score in the assay on Sam68 (KHDRBS1) is 0.379; in assay [7], 1.51; in [8], -0.602; in assay [9] it was 0.507; in assay [10], -0.67; in assay [11] it was -0.3. Moreover, the composite z-score is -0.418 in assay [12]; 1.56 in [13]; 1.83 in [14]; 1.69 in the assay on Lefty1; -0.726 in assay [16]. Further, the composite Z-score in [1] is 2.71 (inactive). The z-score was 0.33 in assay [15] and -0.275 (inactive) in assay [17].
